Screens deposited in PubChem BioAssay by NMMLSC.
Sampled rows, rich in hits. Any-hit rate of the full collection: about 1.2%.
Avidin fluor: compound fluoresces at 488/530 nm on avidin beads; fluorescence (KMESF) at 10 µM; actives 0.38% (n = 220,000); compound fluorescence 488/530 nm, flow cytometry; hits give high values; in the data active = fluorescence above about 47
RGS8-Gao: modulates binding of RGS8 to human Galphao; P09471; actives 0.34% (n = 220,000); multiplexed bead flow cytometry; actives lie on both sides; response (percent of control binding), % at 10 µM; in the data active = response below about 60% or above about 140%; inactive = in between;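 also: Galphao activated as the GDP aluminium fluoride complex binding bead-coupled RGS8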
RGS16-Gao HTS: modulates binding between human RGS16 and Galphao. O15492+P09471. bead-based flow cytometry RGS16-Galphao binding, fluorescence; actives lie on both sides. binding response (% of control), % at 10 µM. actives 0.38% (n = 220,000);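 also: Galphao activated by GDP with aluminum fluoride before binding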
GSH bead fluor: GSH bead compound fluorescence profile. GSH beads flow cytometry, compound fluorescence 488/530 nm; hits give high values. fluorescence (KMESF) at 10 µM. actives 0.25% (n = 190,000). AID 1776; in the data active = fluorescence above about 89;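 also: glutathione beads carrying GST-tagged Bcl family fusion proteins plus one bare bead set; values are compound well signal with DMSO vehicle wells as background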
RGS4-Gao reg: human RGS4-Galphao interaction regulation | P09471 | Multiplexed bead flow cytometry, RGS4-Galphao binding; actives lie on both sides | binding response (% of control), % at 10 µM | actives 0.33% (n = 220,000) | AID 1415; in the data active = binding response below about 49% or above about 150%; inactive = in between;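 also: fluorescent Galphao activated with aluminum fluoride binding bead-coupled RGS4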
RGS7-Gao reg: modulates binding of RGS7 to human Galphao; P09471; Multiplexed bead flow cytometry; actives lie on both sides; binding response (% of control), % at 10 µM; actives 0.35% (n = 220,000); AID 1439; in the data active = binding response below about 49% or above about 150%;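 also: fluorescent Galphao held in activated GDP-AlF4 state binding bead-coupled RGS7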
RGS-Gao: RGS4-Galphao interaction regulator (human) | shares compounds with RGS16-Gao HTS | multiplexed bead flow cytometry, RGS–Galpha-o binding | RGS4–Galpha-o binding response, % at 10 µM | actives 99% (n = 1,600);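 also: fluorescently labeled Galpha-o bound to GDP with aluminium fluoride binding biotinylated RGS beads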
Target sequence (P09471 whole entry, looked up): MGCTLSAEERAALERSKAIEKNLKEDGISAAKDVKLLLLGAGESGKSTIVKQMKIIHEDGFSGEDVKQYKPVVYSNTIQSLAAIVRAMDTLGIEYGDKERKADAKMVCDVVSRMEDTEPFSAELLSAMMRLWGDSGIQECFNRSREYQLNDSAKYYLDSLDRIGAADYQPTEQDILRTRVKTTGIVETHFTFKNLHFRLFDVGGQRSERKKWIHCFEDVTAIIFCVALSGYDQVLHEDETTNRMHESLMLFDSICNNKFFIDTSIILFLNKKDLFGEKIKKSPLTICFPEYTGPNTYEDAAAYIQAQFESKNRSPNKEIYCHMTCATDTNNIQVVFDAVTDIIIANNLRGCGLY
Target sequence (P49798 whole entry, looked up): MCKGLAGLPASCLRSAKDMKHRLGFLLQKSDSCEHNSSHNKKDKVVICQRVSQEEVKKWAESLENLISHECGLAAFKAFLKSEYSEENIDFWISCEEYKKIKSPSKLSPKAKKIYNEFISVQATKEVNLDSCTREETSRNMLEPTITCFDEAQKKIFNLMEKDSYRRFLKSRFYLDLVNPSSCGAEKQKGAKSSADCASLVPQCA
Biotin-avidin: biotin-avidin bead binding disruption counter-screen | shares compounds with RGS16-Gao HTS | streptavidin beads, fluorescein-biotin binding, flow cytometry | inhibition, % at 10 µM | 1,700 tested, under 10 active | AID 1783;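 active = inhibition above 50%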;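 also: median green fluorescence of gated singlet beads compared with DMSO control wells; 0% = DMSO wells and 100% = complete loss of bead fluorescence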
RGS8-Gao single: confirmation of regulators of human RGS8-Galphao interaction. AID 1836. actives 3% (n = 1,700). shares compounds with RGS16-Gao HTS. binding response (% of control), % at 10 µM. bead-based flow cytometry RGS8-Galphao binding, fluorescence; actives lie on both sides; in the data active = binding response below about 72% or above about 130%; inactive = in between;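 also: Galphao activated as GDP AlF4 complex before binding bead RGS8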
RGS7-Gao confirm: RGS7-Galphao interaction regulation, single point confirmation | shares compounds with RGS16-Gao HTS | bead-based flow cytometry RGS7-Galphao binding; actives lie on both sides | response (percent of control binding), % at 10 µM | actives 7.8% (n = 1,700) | AID 1837; in the data active = response below about 75% or above about 130%; inactive = in between;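 also: fluorescent Galphao activated with GDP and aluminum fluoride binding bead-coupled RGS7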
RGS16-Gao single: confirmation of regulators of human RGS16-Galphao interaction; response (% of control binding), % at 10 µM; shares compounds with RGS16-Gao HTS; actives 4% (n = 1,700); AID 1838; bead-based flow cytometry, RGS16-Galphao binding; actives lie on both sides; in the data active = response below about 74% or above about 130%; inactive = in between;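 also: Galphao activated as the GDP aluminium fluoride complex binding bead-coupled RGS16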
RGS4-Gao confirm: confirmation of regulators of human RGS4-Galphao interaction; shares compounds with RGS16-Gao HTS; RGS4-Galphao binding, multiplexed bead flow cytometry; actives lie on both sides; binding response (% of control), % at 10 µM; actives 4% (n = 1,700); in the data active = binding response below about 74% or above about 130%; inactive = in between
RGS19-Gao single: RGS19-Galphao interaction regulation, single point confirmation. shares compounds with RGS16-Gao HTS. bead-based flow cytometry RGS19-Galphao binding; actives lie on both sides. response (percent of control binding), % at 10 µM. actives 5% (n = 1,700). AID 1841; in the data active = response below about 50% or above about 160%; inactive = in between;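 also: 100% = no compound control and 0% = blank background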
The depositor's hits bear a star; ? = inconclusive; . = no result given; [ ] = dose if it differs, or a comment. Unless noted, no rule for the calls is given here.

SMILES	Avidin fluor	RGS8-Gao	RGS16-Gao HTS	GSH bead fluor	RGS4-Gao reg	RGS7-Gao reg	RGS-Gao	Biotin-avidin	RGS8-Gao single	RGS7-Gao confirm	RGS16-Gao single	RGS4-Gao confirm	RGS19-Gao single
Nc1nc(SCC(=O)Nc2ccc3c(c2)OCO3)n[nH]1	13	101	100	16	102	?	.	.	.	.	.	.	.
Cc1cccc(/C(N)=N/OC(=O)Cc2ccccc2)c1	8	102	101	20	104	110	.	.	.	.	.	.	.
N#Cc1nc(-c2ccccc2F)oc1NCCN1CCOCC1	2	176*[activator]	275	23	149	134	149*	-1	98	99	96	97	92
CC1CN(C(=O)COC(=O)c2ccc(Cl)nc2)CC(C)O1 (stereo not drawn)	9	102	96	17	99	?	.	.	.	.	.	.	.
Cc1nn(-c2ccccc2)nc1CNC(=O)C1CC1	2	100	103	.	102	?	.	.	.	.	.	.	.
CCc1ccc2c(c1)C(O)(CC(=O)c1cccs1)C(=O)N2 (stereo not drawn)	11	100	98	14	101	103	.	.	.	.	.	.	.
Cc1nn(-c2ccccc2)c(N)c1Sc1cccc([N+](=O)[O-])c1	12	120	202*[activator]	8	111	122	111*	-1	103	103	105	104	103
Cc1sc2ncnc(Sc3nnc4sc5ccccc5n34)c2c1C	16	111	292*[activator]	8	208*[activator]	129	.	-1	99	98	104	98	92
Nc1ccc2oc(-c3ccccc3Cl)cc(=O)c2c1O	89*	107	110	18	184*[activator]	167*[activator]	.	0	102	111	104	107	95
CCCCc1n[nH]c(=S)n1Cc1ccc(Cl)cc1	26	105	106	10	104	102	.	.	.	.	.	.	.
CCCCC1=CC2=CC(=O)C(C)(OC(=O)c3cnc4ccccc4n3)C(=O)C2=CO1 (stereo not drawn)	8	98	96	.	91	?	.	.	.	.	.	.	.
CC(=O)CC1=NC(C)(C)Cc2ccccc21	2	18*	16*	14	29*	24*	.	-2	102	109	104	104	100
O=S(=O)(Cc1ccc(Cl)cc1)N1CCN(Cc2ccc3c(c2)OCO3)CC1	10	100	94	.	96	?	.	.	.	.	.	.	.
Cc1ccc(-c2nn[nH]n2)o1	81*	102	105	10	123	151*[activator]	123*	2	103	101	103	101	92
CCOc1cc(/C=N/Nc2nc(-c3cccs3)c(NC(C)=O)s2)ccc1O	4	97	94	.	100	?	.	.	.	.	.	.	.
CC(C)Sc1nc2ccc(N3C(=O)C4CCCCC4C3=O)cc2s1 (stereo not drawn)	2	65	21*	10	88	89	88*	-4	114	108	120	107	116
CCCCCCn1c(N)c(C#N)c2ccc([N+](=O)[O-])cc2c1=O	10	101	105	12	102	99	.	.	.	.	.	.	.
